According to PMC7862700, “An all-to-all approach to the identification of sequence-specific readers for epigenetic DNA modifications on cytosine”:

What was measured:
Assay in all cases: DAPPL (digital affinity profiling via proximity ligation, sequencing); 10 mM Tris-HCl pH 7.5, 50 mM NaCl, 1 mM DTT, 4% glycerol, room temperature, 30 min; GST-TFs on glutathione beads, 16-mer random dsDNA library, 0.1% formaldehyde crosslink after washing; high values mean tight binding
FEV = target: T1, FEV (Homo sapiens, UniProt Q99581 1-238); conditions: protein: recombinant; tags: N-terminal GST; dsDNA, one strand shown
T1 sequence: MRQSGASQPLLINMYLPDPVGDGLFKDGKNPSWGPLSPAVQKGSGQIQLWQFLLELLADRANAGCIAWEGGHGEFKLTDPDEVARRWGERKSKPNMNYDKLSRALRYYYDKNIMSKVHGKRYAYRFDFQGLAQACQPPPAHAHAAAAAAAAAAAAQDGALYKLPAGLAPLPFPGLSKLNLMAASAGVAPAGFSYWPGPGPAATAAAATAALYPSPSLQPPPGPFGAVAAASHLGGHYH
Summary of the method: (§1)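 Binding signal is each hexamer's read frequency for a factor divided by its frequency in the tag-only sample. The factors were GST-fused human transcription factors from yeast, captured on glutathione beads, DNA-barcoded and pooled with that sample. Pools were incubated with 200 nmole of a random double-stranded 16-mer DNA library in Tris/NaCl/DTT/glycerol buffer at room temperature for 30 min, then washed, crosslinked with 0.1% formaldehyde, proximity-ligated with BsaI/T4 ligase (1 h, 37 °C), PCR-amplified and sequenced on an Illumina NextSeq500.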

ETV5 = ETV5 (Homo sapiens, UniProt P41161 1-510); conditions: protein: recombinant; tags: N-terminal GST; dsDNA, one strand shown
ETV5, sequence (P41161 whole entry): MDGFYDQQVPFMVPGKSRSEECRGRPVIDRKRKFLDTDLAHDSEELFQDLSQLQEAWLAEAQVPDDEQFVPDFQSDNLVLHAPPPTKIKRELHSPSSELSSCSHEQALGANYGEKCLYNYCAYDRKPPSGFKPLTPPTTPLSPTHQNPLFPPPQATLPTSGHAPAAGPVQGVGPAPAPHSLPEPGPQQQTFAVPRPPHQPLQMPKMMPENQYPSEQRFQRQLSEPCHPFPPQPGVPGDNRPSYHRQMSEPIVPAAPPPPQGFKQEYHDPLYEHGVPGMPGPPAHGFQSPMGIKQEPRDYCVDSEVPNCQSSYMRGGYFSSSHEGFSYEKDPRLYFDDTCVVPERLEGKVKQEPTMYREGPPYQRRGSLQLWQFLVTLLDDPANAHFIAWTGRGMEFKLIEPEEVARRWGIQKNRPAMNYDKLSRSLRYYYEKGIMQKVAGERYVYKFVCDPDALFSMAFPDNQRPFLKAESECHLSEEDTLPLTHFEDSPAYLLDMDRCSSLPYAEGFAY
Summary of the method: as §1

HSF1 = HSF1 (Homo sapiens, UniProt Q00613 1-529); conditions: protein: recombinant; tags: N-terminal GST; chain copies: 3; dsDNA, one strand shown
HSF1, sequence (Q00613 whole entry): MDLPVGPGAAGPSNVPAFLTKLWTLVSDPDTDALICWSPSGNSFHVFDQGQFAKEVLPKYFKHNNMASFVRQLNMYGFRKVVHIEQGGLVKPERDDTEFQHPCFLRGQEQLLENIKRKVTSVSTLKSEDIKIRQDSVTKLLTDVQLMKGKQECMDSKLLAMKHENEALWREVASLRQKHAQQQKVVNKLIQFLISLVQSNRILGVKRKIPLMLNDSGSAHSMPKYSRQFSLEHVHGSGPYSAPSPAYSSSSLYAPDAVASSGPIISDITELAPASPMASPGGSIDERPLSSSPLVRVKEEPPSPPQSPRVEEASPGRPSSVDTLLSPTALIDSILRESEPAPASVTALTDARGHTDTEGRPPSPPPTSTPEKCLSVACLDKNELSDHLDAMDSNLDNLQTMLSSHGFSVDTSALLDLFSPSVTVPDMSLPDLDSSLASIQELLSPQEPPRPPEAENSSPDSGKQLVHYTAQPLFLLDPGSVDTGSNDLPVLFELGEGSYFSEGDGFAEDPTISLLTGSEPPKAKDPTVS
Summary of the method: as §1

ELF4 = ELF4 (Homo sapiens, UniProt Q99607 1-663); conditions: protein: recombinant; tags: N-terminal GST; dsDNA, one strand shown
ELF4, sequence (Q99607 whole entry): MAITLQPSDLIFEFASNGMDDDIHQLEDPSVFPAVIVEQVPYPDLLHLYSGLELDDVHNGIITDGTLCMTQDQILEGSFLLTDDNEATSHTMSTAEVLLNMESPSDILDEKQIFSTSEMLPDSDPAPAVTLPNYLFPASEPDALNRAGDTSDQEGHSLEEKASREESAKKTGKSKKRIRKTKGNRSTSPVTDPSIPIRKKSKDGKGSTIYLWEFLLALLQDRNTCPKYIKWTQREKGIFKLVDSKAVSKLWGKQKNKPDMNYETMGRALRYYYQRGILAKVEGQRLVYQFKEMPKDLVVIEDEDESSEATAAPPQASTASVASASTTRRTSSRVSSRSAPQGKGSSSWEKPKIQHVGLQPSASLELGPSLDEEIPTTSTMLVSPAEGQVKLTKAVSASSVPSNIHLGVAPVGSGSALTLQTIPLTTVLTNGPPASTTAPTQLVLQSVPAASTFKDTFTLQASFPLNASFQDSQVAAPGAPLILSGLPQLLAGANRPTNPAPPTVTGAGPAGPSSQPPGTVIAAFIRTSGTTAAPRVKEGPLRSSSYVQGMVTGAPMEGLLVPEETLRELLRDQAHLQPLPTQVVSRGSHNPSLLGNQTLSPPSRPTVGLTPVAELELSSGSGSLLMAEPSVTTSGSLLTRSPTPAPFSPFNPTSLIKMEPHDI
Summary of the method: as §1

ELK4 = target: T2, ELK4 (Homo sapiens, UniProt P28324-2 1-405); conditions: protein: recombinant; tags: N-terminal GST; dsDNA, one strand shown
T2 sequence: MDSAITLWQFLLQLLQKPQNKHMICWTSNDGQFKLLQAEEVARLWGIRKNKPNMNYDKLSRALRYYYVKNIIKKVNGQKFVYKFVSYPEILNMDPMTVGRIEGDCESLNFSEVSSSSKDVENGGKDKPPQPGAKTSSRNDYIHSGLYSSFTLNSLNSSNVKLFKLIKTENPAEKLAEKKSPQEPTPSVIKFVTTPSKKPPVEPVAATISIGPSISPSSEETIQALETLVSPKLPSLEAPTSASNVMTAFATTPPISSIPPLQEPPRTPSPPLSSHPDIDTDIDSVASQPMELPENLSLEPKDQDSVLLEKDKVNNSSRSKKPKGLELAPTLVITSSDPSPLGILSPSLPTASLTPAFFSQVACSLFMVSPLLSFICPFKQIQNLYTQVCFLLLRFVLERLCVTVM
Summary of the method: as §1

ETV2 = target: T3, ETV2 (Homo sapiens, UniProt O00321 1-342); conditions: protein: recombinant; tags: N-terminal GST; dsDNA, one strand shown
T3 sequence: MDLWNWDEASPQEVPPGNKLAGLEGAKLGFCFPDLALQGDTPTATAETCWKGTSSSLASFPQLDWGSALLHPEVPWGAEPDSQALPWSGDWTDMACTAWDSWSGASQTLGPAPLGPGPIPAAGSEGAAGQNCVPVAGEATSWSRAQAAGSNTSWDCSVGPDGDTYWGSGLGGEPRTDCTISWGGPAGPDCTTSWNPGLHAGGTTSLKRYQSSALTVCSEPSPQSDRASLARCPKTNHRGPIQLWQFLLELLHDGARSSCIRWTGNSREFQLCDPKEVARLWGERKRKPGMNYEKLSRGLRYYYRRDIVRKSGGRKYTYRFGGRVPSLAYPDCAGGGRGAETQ
Summary of the method: as §1

ELF3 = target: T4, ELF3 (Homo sapiens, UniProt P78545 1-371); conditions: protein: recombinant; tags: N-terminal GST; dsDNA, one strand shown
T4 sequence: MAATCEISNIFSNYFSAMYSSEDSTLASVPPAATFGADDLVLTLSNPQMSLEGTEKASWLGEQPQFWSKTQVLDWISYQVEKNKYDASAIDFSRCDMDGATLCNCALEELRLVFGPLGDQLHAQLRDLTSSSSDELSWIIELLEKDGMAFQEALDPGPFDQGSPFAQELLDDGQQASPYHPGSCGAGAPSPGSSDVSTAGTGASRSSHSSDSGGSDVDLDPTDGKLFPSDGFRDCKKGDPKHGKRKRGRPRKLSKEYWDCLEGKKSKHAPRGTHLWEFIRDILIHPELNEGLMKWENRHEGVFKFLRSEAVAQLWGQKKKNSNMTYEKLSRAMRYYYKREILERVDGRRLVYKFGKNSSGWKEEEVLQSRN
Summary of the method: as §1

CRX = CRX (Homo sapiens, UniProt O43186 1-299); conditions: protein: recombinant; tags: N-terminal GST; dsDNA, one strand shown
CRX, sequence (O43186 whole entry): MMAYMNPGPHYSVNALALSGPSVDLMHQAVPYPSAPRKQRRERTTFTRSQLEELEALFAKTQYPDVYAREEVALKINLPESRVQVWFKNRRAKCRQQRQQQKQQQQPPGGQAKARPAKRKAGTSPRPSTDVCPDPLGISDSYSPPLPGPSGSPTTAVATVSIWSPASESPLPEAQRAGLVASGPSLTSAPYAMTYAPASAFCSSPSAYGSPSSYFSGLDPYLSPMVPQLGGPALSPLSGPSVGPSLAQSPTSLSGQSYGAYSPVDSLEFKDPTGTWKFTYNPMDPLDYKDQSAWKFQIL
Summary of the method: as §1

ETV1 = ETV1 (Homo sapiens, UniProt P50549 1-477); conditions: protein: recombinant; tags: N-terminal GST; dsDNA, one strand shown
ETV1, sequence (P50549 whole entry): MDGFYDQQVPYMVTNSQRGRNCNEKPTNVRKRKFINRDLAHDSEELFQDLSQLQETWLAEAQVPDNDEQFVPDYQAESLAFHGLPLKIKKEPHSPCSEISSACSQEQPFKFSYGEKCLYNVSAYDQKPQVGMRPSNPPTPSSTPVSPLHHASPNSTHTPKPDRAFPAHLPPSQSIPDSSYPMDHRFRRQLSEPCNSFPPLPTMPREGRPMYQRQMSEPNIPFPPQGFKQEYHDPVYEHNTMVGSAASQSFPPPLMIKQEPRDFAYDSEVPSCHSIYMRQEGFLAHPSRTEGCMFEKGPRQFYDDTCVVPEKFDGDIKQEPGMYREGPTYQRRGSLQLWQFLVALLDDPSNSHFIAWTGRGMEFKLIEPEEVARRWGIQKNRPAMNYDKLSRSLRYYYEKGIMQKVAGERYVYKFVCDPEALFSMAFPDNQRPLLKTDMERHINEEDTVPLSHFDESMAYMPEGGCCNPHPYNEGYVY
Summary of the method: as §1

ERF = target: T5, ERF (Homo sapiens, UniProt P50548 1-548); conditions: protein: recombinant; tags: N-terminal GST; dsDNA, one strand shown
T5 sequence: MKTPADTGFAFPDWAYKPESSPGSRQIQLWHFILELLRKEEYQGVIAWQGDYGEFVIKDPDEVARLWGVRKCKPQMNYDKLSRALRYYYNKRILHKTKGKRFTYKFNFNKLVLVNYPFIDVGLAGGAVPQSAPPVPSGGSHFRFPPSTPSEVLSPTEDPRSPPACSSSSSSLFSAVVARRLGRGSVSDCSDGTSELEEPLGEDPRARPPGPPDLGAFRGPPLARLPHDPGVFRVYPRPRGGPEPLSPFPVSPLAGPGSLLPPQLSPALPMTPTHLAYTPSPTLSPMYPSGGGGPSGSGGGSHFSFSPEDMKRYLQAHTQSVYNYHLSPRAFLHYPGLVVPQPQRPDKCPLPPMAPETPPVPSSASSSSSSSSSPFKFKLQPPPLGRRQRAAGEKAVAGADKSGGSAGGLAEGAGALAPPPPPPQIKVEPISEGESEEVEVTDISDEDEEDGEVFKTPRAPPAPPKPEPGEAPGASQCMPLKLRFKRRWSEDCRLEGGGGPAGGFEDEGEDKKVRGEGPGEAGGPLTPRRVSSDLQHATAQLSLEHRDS
Summary of the method: as §1

ETV3L = target: T6, ETV3L (Homo sapiens, UniProt Q6ZN32 1-361); conditions: protein: recombinant; tags: N-terminal GST; dsDNA, one strand shown
T6 sequence: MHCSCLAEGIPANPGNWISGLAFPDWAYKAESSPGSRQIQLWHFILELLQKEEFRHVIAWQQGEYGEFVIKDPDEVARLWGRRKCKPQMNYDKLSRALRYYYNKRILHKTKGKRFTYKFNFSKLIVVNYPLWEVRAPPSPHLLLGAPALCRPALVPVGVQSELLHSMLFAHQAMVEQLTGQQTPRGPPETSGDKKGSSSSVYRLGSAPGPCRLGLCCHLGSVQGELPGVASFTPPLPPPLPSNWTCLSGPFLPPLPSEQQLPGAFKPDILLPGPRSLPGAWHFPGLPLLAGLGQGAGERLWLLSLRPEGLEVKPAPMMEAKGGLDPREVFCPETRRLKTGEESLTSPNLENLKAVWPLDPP
Summary of the method: as §1

ETS2 = target: T7, ETS2 (Homo sapiens, UniProt P15036 1-469); conditions: protein: recombinant; tags: N-terminal GST; dsDNA, one strand shown
T7 sequence: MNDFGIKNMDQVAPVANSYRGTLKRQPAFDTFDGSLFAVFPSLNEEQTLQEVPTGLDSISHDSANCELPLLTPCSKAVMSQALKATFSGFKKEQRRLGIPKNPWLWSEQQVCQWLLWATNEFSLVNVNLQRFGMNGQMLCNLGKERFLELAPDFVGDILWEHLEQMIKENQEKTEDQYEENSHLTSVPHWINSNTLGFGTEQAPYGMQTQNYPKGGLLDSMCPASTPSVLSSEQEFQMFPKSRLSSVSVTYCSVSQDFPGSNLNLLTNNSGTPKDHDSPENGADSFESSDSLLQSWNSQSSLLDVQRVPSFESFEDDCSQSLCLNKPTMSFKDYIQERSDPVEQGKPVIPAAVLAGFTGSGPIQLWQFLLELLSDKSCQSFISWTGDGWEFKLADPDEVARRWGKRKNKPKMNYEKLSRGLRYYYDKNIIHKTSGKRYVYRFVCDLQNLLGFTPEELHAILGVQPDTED
Summary of the method: as §1

SPDEF = target: T8, SPDEF (Homo sapiens, UniProt O95238 1-335); conditions: protein: recombinant; tags: N-terminal GST; dsDNA, one strand shown
T8 sequence: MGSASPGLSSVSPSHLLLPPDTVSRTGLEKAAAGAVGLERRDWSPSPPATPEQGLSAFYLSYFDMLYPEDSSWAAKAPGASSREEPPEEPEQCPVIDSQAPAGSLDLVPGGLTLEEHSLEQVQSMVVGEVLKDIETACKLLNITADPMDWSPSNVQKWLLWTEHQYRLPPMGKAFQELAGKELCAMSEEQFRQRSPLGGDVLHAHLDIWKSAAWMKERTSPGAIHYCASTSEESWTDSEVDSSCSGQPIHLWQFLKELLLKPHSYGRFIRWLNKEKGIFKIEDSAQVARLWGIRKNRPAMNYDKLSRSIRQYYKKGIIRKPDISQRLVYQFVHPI
Summary of the method: as §1

ETV7 = target: T9, ETV7 (Homo sapiens, UniProt Q9Y603 1-341); conditions: protein: recombinant; tags: N-terminal GST; dsDNA, one strand shown
T9 sequence: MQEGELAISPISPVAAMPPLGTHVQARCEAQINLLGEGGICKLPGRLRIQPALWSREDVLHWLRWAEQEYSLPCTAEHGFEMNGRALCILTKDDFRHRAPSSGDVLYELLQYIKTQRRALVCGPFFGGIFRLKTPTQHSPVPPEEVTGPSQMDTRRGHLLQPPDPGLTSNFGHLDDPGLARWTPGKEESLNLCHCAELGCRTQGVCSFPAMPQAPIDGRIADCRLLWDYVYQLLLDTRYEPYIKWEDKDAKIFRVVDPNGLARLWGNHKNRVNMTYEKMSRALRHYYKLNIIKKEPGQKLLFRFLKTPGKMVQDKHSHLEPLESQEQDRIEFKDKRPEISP
Summary of the method: as §1

ELF5 = target: T10, ELF5 (Homo sapiens, UniProt Q9UKW6-2 1-255); conditions: protein: recombinant; tags: N-terminal GST; dsDNA, one strand shown
T10 sequence: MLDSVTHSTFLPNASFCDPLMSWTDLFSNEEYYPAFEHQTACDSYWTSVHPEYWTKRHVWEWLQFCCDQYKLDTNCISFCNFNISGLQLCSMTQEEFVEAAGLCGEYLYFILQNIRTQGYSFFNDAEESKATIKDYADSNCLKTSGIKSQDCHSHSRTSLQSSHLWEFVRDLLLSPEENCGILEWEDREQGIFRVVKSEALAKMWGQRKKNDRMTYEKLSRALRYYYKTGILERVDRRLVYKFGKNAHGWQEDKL
Summary of the method: as §1

ETV3 = target: T11, ETV3 (Homo sapiens, UniProt P41162-2 1-143); conditions: protein: recombinant; tags: N-terminal GST; dsDNA, one strand shown
T11 sequence: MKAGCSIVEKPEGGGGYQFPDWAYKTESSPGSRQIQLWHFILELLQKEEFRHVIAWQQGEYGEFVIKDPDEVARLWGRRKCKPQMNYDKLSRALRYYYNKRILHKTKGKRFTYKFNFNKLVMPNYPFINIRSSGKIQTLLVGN
Summary of the method: as §1

ETV6 = ETV6 (Homo sapiens, UniProt P41212 1-452); conditions: protein: recombinant; tags: N-terminal GST; dsDNA, one strand shown
ETV6, sequence (P41212 whole entry): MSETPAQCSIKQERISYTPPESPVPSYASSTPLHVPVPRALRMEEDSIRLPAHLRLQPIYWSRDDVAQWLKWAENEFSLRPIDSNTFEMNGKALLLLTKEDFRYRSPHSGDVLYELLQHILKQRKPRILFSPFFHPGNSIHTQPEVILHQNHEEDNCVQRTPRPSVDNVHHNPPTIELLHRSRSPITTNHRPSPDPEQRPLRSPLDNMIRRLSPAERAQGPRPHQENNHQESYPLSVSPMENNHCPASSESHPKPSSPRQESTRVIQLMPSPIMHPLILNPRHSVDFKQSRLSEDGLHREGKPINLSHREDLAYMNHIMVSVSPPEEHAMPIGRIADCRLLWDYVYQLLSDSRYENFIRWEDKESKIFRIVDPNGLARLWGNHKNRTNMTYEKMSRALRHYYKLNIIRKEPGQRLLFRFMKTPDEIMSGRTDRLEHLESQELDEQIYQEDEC
Summary of the method: as §1

Sequence	binding signal (FEV)	binding signal (ETV5)	binding signal (HSF1)	binding signal (ELF4)	binding signal (ELK4)	binding signal (ETV2)	binding signal (ELF3)	binding signal (CRX)	binding signal (ETV1)	binding signal (ERF)	binding signal (ETV3L)	binding signal (ETS2)	binding signal (SPDEF)	binding signal (ETV7)	binding signal (ELF5)	binding signal (ETV3)	binding signal (ETV6)
GTAATC	1.1 fold enrichment (6-mer frequency, TF over GST control)	1.22 fold enrichment (6-mer frequency, TF over GST control)	1.92 fold enrichment (6-mer frequency, TF over GST control)	1.14 fold enrichment (6-mer frequency, TF over GST control)	1.16 fold enrichment (6-mer frequency, TF over GST control)	1.11 fold enrichment (6-mer frequency, TF over GST control)	1.21 fold enrichment (6-mer frequency, TF over GST control)	3.14 fold enrichment (6-mer frequency, TF over GST control)	1.02 fold enrichment (6-mer frequency, TF over GST control)	1.08 fold enrichment (6-mer frequency, TF over GST control)	1.12 fold enrichment (6-mer frequency, TF over GST control)	1.16 fold enrichment (6-mer frequency, TF over GST control)	1.12 fold enrichment (6-mer frequency, TF over GST control)	1.17 fold enrichment (6-mer frequency, TF over GST control)	1.18 fold enrichment (6-mer frequency, TF over GST control)	1.1 fold enrichment (6-mer frequency, TF over GST control)	1.2 fold enrichment (6-mer frequency, TF over GST control)
TACAAA	1.11 fold enrichment (6-mer frequency, TF over GST control)	1.15 fold enrichment (6-mer frequency, TF over GST control)	1.12 fold enrichment (6-mer frequency, TF over GST control)	1.13 fold enrichment (6-mer frequency, TF over GST control)	1.09 fold enrichment (6-mer frequency, TF over GST control)	1.17 fold enrichment (6-mer frequency, TF over GST control)	1.06 fold enrichment (6-mer frequency, TF over GST control)	1.22 fold enrichment (6-mer frequency, TF over GST control)	1.14 fold enrichment (6-mer frequency, TF over GST control)	1.1 fold enrichment (6-mer frequency, TF over GST control)	1.03 fold enrichment (6-mer frequency, TF over GST control)	1.17 fold enrichment (6-mer frequency, TF over GST control)	1.14 fold enrichment (6-mer frequency, TF over GST control)	1.11 fold enrichment (6-mer frequency, TF over GST control)	1.13 fold enrichment (6-mer frequency, TF over GST control)	1.08 fold enrichment (6-mer frequency, TF over GST control)	1.16 fold enrichment (6-mer frequency, TF over GST control)
